Screening results deposited in PubChem BioAssay by Broad Institute.
The list is not random: actives were taken first. Their share in the collection is about 6.7%.
Pf Dd2 inh = inhibitors of Plasmodium falciparum Dd2 growth; P. falciparum Dd2 growth, SYBR Green, 72 h; hits give low values; AID 1159554; 94,000 compounds, 2.3% hits; activity change, % at 10 µM; in the data active means activity change below about -80%
Tcruzi prolif = blocks T. cruzi growth in NIH3T3 culture. T. cruzi beta-gal in NIH3T3, GalScreen luminescence, 90 h. inhibition, % at 8.34 µM. 77,000 compounds, 5.9% hits;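 active means mean inhibition above about 93%, with at least 55% of replicates each passing it, limit read from the data, passing the limit was not always enough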
C diff HTS = blocks growth of Clostridium difficile; Clostridium difficile clinical isolate growth, OD600, 24 h; hits give low values; growth activity, negative = inhibition, % at 16 µg/mL (by protocol); 86,000 compounds, 0.25% hits;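 active means mean growth activity at or below -80% and every replicate also at or below -80%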;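 further: 0% = DMSO wells and -100% = levofloxacin 16 µg/mL wells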
Active calls of the source: *; . = no result given.

SMILES | Pf Dd2 inh | Tcruzi prolif | C diff HTS
CC(C)C#Cc1ccc([C@H]2[C@@H](C#N)N(C(=O)C3CC3)[C@@H]2CO)cc1 | 7 | 79 | -3
COc1ccc2c3c([nH]c2c1)[C@H](CO)N(C(=O)C1CCOCC1)CC31CCN(Cc2nccs2)CC1 | -88* | . | -4
CN1c2ccc(C3=CCCCC3)cc2[C@@H]2[C@@H](CCN2C(=O)NC2CCCC2)[C@H]1CO | -64 | . | 2
COc1ccc(CN(C)C[C@H]2OCCCC[C@@H](C)Oc3ccc(NC(=O)Nc4cccc5ccccc45)cc3C(=O)N([C@H](C)CO)C[C@H]2C)cc1 | -87* | 118 | -11
COc1ccc(NC(=O)N(C)C[C@H]2OCCCC[C@H](C)Oc3ccc(NC(=O)Nc4ccc(F)cc4)cc3C(=O)N([C@@H](C)CO)C[C@H]2C)cc1 | -71 | -23 | -3
COc1ccc(NC(=O)N(C)C[C@@H]2OCc3ccccc3-c3c(n(C)c4ccccc34)C(=O)N([C@@H](C)CO)C[C@@H]2C)cc1 | -67 | 25 | .
O=C(Cc1ccncc1)NCC[C@H]1CC[C@H](NC(=O)C2CCCCC2)[C@H](CO)O1 | 3 | . | 2
CCCC(=O)N1CCC2(CC1)CN(S(=O)(=O)c1ccc(C)cc1)[C@@H](CO)c1[nH]c3cc(OC)ccc3c12 | -92* | . | 4
CC(=O)N(C)C[C@H]1Oc2cc(C#Cc3cccnc3)ccc2S(=O)(=O)N([C@H](C)CO)C[C@H]1C | 4 | 0 | 1
COc1ccc2c3c(n(C)c2c1)[C@@H](CO)N(C(=O)CN1CCOCC1)CC31CCN(C(C)=O)CC1 | 35 | . | -1
Cn1cnc(S(=O)(=O)N2CC[C@@H]3[C@H]2c2cc(C#Cc4ccccc4)ccc2N[C@@H]3CO)c1 | 17 | 40 | 5
COc1ccc(CN(C)C[C@H]2Oc3ccc(NS(C)(=O)=O)cc3C(=O)N([C@@H](C)CO)C[C@H]2C)cc1 | -2 | . | 0
COc1ccc2c3c(n(C)c2c1)[C@H](CO)NCC31CCN(S(=O)(=O)c2cccc(F)c2)CC1 | -86* | . | 2
O=C(Nc1ccccc1F)N1CCCCN2[C@H](CO)[C@H](c3ccc(C#Cc4ccccc4)cc3)[C@@H]2C1 | -89* | 75 | -2
COc1ccc(NC(=O)Nc2ccc3c(c2)C(=O)N([C@@H](C)CO)C[C@H](C)[C@H](CN(C)S(=O)(=O)c2ccc(F)cc2)OCCCC[C@@H](C)O3)cc1 | -85* | 60 | 5
C[C@@H]1CN([C@@H](C)CO)S(=O)(=O)c2ccc(C#Cc3ccccn3)cc2O[C@H]1CN(C)C | -3 | . | -2
CC(C)NC(=O)Nc1ccc2c(c1)C(=O)N([C@H](C)CO)C[C@H](C)[C@H](CN(C)S(=O)(=O)c1cn(C)cn1)O2 | 14 | -6 | -3
COc1ccc(C#Cc2cnc3c(c2)C(=O)N([C@H](C)CO)C[C@H](C)[C@H](CN(C)Cc2ccccc2)O3)cc1OC | -59 | 83 | 19
C[C@H]1CN([C@@H](C)CO)C(=O)c2cccc(NC(=O)Nc3ccc4c(c3)OCO4)c2O[C@@H]1CN(C)Cc1ccc(C(=O)Nc2ccccc2N)cc1 | -85* | . | 5
COc1ccc(S(=O)(=O)N(C)C[C@H]2Oc3ccc(NS(=O)(=O)c4ccccc4)cc3C(=O)N([C@@H](C)CO)C[C@@H]2C)cc1 | 10 | -7 | -9
C[C@@H]1CN([C@@H](C)CO)S(=O)(=O)c2ccc(-c3cccc(C#N)c3)cc2O[C@@H]1CN(C)C(=O)Nc1cc(F)ccc1F | -6 | . | -5
CCCNC(=O)N1CC2(CN(C(=O)c3ccncc3)C2)c2c([nH]c3cc(OC)ccc23)[C@@H]1CO | 39 | . | -7
CNC[C@H]1Oc2ccc(NS(=O)(=O)c3ccc(F)cc3)cc2CC(=O)N([C@@H](C)CO)C[C@H]1C | 14 | . | -4
C[C@H](CO)N1C[C@H](C)[C@H](CN(C)C(=O)Nc2ccc3c(c2)OCO3)OCc2cn(nn2)CCCC1=O | 6 | 25 | -4
C[C@@H]1CCCCO[C@@H](CN(C)Cc2ccc(Cl)c(Cl)c2)[C@@H](C)CN([C@@H](C)CO)C(=O)c2cc(NC(=O)CCC(F)(F)F)ccc2O1 | -60 | 85 | 18
SMILES | Pf Dd2 inh | Tcruzi prolif | C diff HTS
C[C@@H]1CN([C@@H](C)CO)C(=O)Cc2cc(NC(=O)Cc3cn(C)c4ccccc34)ccc2O[C@H]1CN(C)CC1CC1 | -2 | 21 | 2
Cc1ccc(S(=O)(=O)N(C)C[C@@H]2OCCCC[C@@H](C)Oc3ccc(NC(=O)C4CCCCC4)cc3C(=O)N([C@H](C)CO)C[C@@H]2C)cc1 | -89* | 11 | 0
COc1ccc(NC(=O)Nc2ccc3c(c2)C(=O)N([C@@H](C)CO)C[C@H](C)[C@@H](CN(C)CC2CCCCC2)OCCCC[C@H](C)O3)cc1 | -86* | 90 | -4
COc1ccc(-c2ccc([C@@H]3[C@@H](CO)N4C(=O)CN(C(=O)C5CCCC5)C[C@@H]34)cc2)cc1 | -86* | . | -9
COc1ccc2c3c([nH]c2c1)[C@@H](CO)N(C(=O)C1CCC1)CC31CCN(C(=O)c2ccncc2)CC1 | -21 | . | -5
Cc1ccc(S(=O)(=O)N(C)C[C@H]2OCc3ccccc3-c3c(n(C)c4ccccc34)C(=O)N([C@@H](C)CO)C[C@H]2C)cc1 | -86* | 47 | .
CO[C@@H]1CN(C)C(=O)c2ccc(NC(=O)C3CCC3)cc2OC[C@H](C)N(C(=O)NC(C)C)C[C@@H]1C | -17 | -13 | -1
C[C@H]1CN([C@@H](C)CO)S(=O)(=O)c2ccc(C3=CCCCC3)cc2O[C@@H]1CN(C)C(=O)c1ccccc1 | -17 | 95 | -8
C[C@@H]1CN([C@H](C)CO)C(=O)CCCn2cc(nn2)CO[C@@H]1CN(C)C(=O)Cc1ccccc1 | 5 | 33 | -2
CO[C@@H]1CN(C)C(=O)c2cc(NC(=O)C3CCC3)ccc2OC[C@@H](C)N(Cc2cccnc2)C[C@@H]1C | 1 | 32 | .
N#C[C@H]1[C@@H](c2ccc(C#CC3CCCC3)cc2)[C@H](CO)N1C(=O)c1cccc(F)c1 | -59 | . | 56
C[C@@H]1CN([C@@H](C)CO)C(=O)c2cc(NC(=O)Nc3cccc4ccccc34)ccc2O[C@@H](C)CCCCO[C@@H]1CN(C)C | -87* | -8 | 2
